Source: PubChem BioAssay (Tox21)
Inconclusive results are not listed. Activity calls are given as the source filed them. Unless noted, the call rests on the fitted dose curve; in most records, active means well fitted curve in the direction sought with a large enough effect in the repeat runs; inconclusive means weak or mixed curves; inactive means no such curve, though single readings can be large; an effect the other way counts as inactive or inconclusive.

How the values were obtained:
[1] = qHTS assay to identify small molecule agonists of H2AX (AID 1224845; active means well fitted activation curve with a large enough effect in the signal ratio in the repeat runs, not every such curve was filed as active; the % refers to the signal ratio)
Method in brief: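 Wild-type CHO-K1 cells, plated overnight, exposed 3hr at 37C to 15 concentrations (0.76% DMSO final). Lysed, then HTRF anti-pH2AX (S139) cryptate and anti-H2AX-d2 antibodies, 24 hr room temperature; 665/620 nm emission read.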

[2] = qHTS assay to identify small molecule agonists of the hypoxia (HIF-1) signaling pathway (AID 1224846; active means well fitted activation curve with a large enough effect in the signal ratio in the repeat runs, not every such curve was filed as active; the % refers to the signal ratio)
Method in brief: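 A low-serum medium (0.5% dialyzed FBS) holding 2,000 HRE-bla ME-180 cells per well is preincubated for 5 hrs, dosed with compounds by pintool, and kept a further 17 hrs at 37C, 5% CO2 before CCF4-AM FRET detection of beta-lactamase.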

[3] = qHTS assay to identify small molecule agonists of H2AX - cell viability counter screen (AID 1224847; calls by dose curve; further: top concentration of the series differs between compounds; nearly all actives have a fitted effect of over 30% in size)
Method in brief: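 Viability of CHO-K1 (wild type) cells after 3 hr compound exposure was measured by CellTiter-Glo luminescence.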

[4] = qHTS RealTime-Glo MT Cell Viability Assay in HepG2 cells - 24 hour (AID 1224867); further: nearly all actives have a fitted effect of over 50% in size
Method in brief: (§1)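 Viability was tracked continuously by NanoLuc luminescence from prosubstrate reduced by living HepG2 cells, at successive time points over 40 h of compound exposure. Cells with reagent were preincubated 5 h at 37 °C before compound addition.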

[5] = qHTS RealTime-Glo MT Cell Viability Assay in HEK293 cells - 32 hour (AID 1224868); further: top concentration of the series differs between compounds; nearly all actives have a fitted effect of over 50% in size
Method in brief: (§2)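 Viability tracked continuously by luminescence as live cells reduce a prosubstrate for NanoLuc; HEK293 cells preincubated 5 h, compound-treated at 37 C, and read at 0, 8, 16, 24, 32 and 40 h.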

[6] = A CellTox Green Cytotoxicity Assay to monitor cytotoxicity in HEK293 cells - 0 hour (AID 1224869); further: nearly all actives have a fitted effect of over 50% in size
Method in brief: (§3)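 Fluorescence intensity, read at 0, 8, 16, 24, 32 and 40 h of compound treatment, reflected dye binding to DNA of dead HEK293 cells; compounds (23 nL, DMSO) were added 5 h after plating cells with reagent.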

[7] = qHTS RealTime-Glo MT Cell Viability Assay in HepG2 cells - 40 hour (AID 1224870); further: nearly all actives have a fitted effect of over 50% in size
Method in brief: (§4)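 HepG2 cells (600/well) mixed with RealTime-Glo MT reagent, settled 5 h at 37 C/5% CO2 before compound addition. Nonlytic NanoLuc luminescence from viable-cell prosubstrate reduction read repeatedly during 40 h treatment at 37 C.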

[8] = A CellTox Green Cytotoxicity Assay to monitor cytotoxicity in HEK293 cells - 40 hour (AID 1224871); further: nearly all actives have a fitted effect of over 45% in size
Method in brief: as §3

[9] = qHTS RealTime-Glo MT Cell Viability Assay in HEK293 cells - 16 hour (AID 1224872)
Method in brief: as §2

[10] = qHTS RealTime-Glo MT Cell Viability Assay in HepG2 cells - 8 hour (AID 1224873); further: nearly all actives have a fitted effect of over 55% in size
Method in brief: as §4

[11] = qHTS RealTime-Glo MT Cell Viability Assay in HEK293 cells - 40 hour (AID 1224874); conditions: RealTime-Glo luminescence; max response: hits give low values; further: nearly all actives have a fitted effect of over 50% in size
Method in brief: (§5)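 Viable HEK293 cells reduce a cell-permeant prosubstrate; the product diffuses out and is consumed by NanoLuc in the medium to give light. Compounds went in after a 5 h incubation and plates were read over the treatment course.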

[12] = A CellTox Green Cytotoxicity Assay to monitor cytotoxicity in HEK293 cells - 24 hour (AID 1224875); further: nearly all actives have a fitted effect of over 45% in size
Method in brief: as §3

[13] = A CellTox Green Cytotoxicity Assay to monitor cytotoxicity in HepG2 cells - 16 hour (AID 1224876); further: nearly all actives have a fitted effect of over 45% in size
Method in brief: (§6)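 Using 1536-well format, dye-containing HepG2 suspension was seeded, allowed 5 h at 37 C/5% CO2, dosed by pintool with compounds, positive and negative controls, and imaged for fluorescence across 40 h.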

[14] = qHTS RealTime-Glo MT Cell Viability Assay in HepG2 cells - 32 hour (AID 1224877); further: nearly all actives have a fitted effect of over 55% in size
Method in brief: as §1

[15] = A CellTox Green Cytotoxicity Assay to monitor cytotoxicity in HepG2 cells - 24 hour (AID 1224878); further: nearly all actives have a fitted effect of over 45% in size
Method in brief: as §6

[16] = A CellTox Green Cytotoxicity Assay to monitor cytotoxicity in HepG2 cells - 40 hour (AID 1224879); further: nearly all actives have a fitted effect of over 40% in size
Method in brief: as §6

[17] = qHTS RealTime-Glo MT Cell Viability Assay in HEK293 cells - 0 hour (AID 1224880)
Method in brief: as §5

[18] = qHTS assay to identify small molecule antagonists of the estrogen related receptor (ERR) signaling pathway from Tox21 library (AID 1224848); further: nearly all actives have a fitted effect of over 50% in size
Method in brief: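 ERR reporter cell line (from NTP) seeded 2,000 cells/well, rested 6 h at 37 C/5% CO2, then pin-dosed with compounds in DMSO. After 18 h at 37 C, ONE-Glo added; luminescence read after 30 min at room temperature.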

[19] = qHTS assay to identify small molecule agonists of the estrogen related receptor (ERR) signaling pathway from Tox21 library (AID 1224849; calls by dose curve; further: nearly all actives have a fitted effect of over 15% in size); conditions: ERR reporter cell line, ONE-Glo luciferase, 18 h; at 92.4 µM (top of the series) unless noted
Method in brief: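 Screening used an NTP-provided ERR luciferase cell line. Compounds in DMSO were added 6 h after seeding and left 18 h at 37 C before a 30 min ONE-Glo step and luminescence reading.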
On the % scale 0 is the no-effect control and ±100 the full control effect.

C=COCCOCCOCCOC=C
inactive: outcome [1] | outcome [2] | Potency [3] | outcome [4] | Potency [5] | outcome [6] | outcome [7] | Potency [8] | Potency [9] | outcome [10] | max response [11] 1.1% | outcome [12] | outcome [13] | outcome [14] | outcome [15] | Potency [16]

CC(CN)CC(C)(C)CCN (stereo not drawn)
inactive: outcome [1] | outcome [2] | outcome [4] | Potency [5] | outcome [6] | outcome [7] | Potency [8] | Potency [9] | outcome [10] | max response [11] 6.3% | outcome [12] | outcome [13] | outcome [14] | outcome [15] | Potency [16] | Potency [17]

C=CC(OCC)OCC
inactive: outcome [1] | outcome [2] | Potency [3] | outcome [4] | Potency [5] | outcome [6] | outcome [7] | Potency [8] | Potency [9] | max response [11] 8.05% | outcome [12] | outcome [13] | outcome [14] | outcome [15] | Potency [16] | Potency [17]

N[C@@H](COP(=O)(O)O)C(=O)O
inactive: activation (H2AX phosphorylation) [1] -3.89% [at 31.6 µM] | activity change, negative = cytotoxicity [3] -1.2% [at 31.6 µM] | activity change, negative = cytotoxicity [4] 0.52% [at 15.8 µM] | activity change, negative = cytotoxic [5] 2.67% [at 15.8 µM] | cytotoxicity [6] -3.53% [at 15.8 µM] | activity change, negative = cytotoxic [7] 1.81% [at 15.8 µM] | cytotoxicity increase [8] -6.71% [at 15.8 µM] | activity change, negative = cytotoxicity [9] 6.19% [at 15.8 µM] | viability change, negative = cytotoxic [10] 0.974% [at 15.8 µM] | max response [11] 7.08% | activity change [12] -7.17% [at 15.8 µM] | cytotoxicity increase [13] 1.02% [at 15.8 µM] | activity change, negative = cytotoxic [14] 1.44% [at 15.8 µM] | cytotoxicity [15] 0.599% [at 15.8 µM] | cytotoxicity increase [16] -0.277% [at 15.8 µM] | activity change, negative = cytotoxicity [17] 12.6% [at 15.8 µM]

CCCCNC1CC(C)(C)NC(C)(C)C1
inactive: outcome [1] | outcome [2] | Potency [18] | activity change, positive = activation [19] 8.08% | outcome [4] | Potency [5] | outcome [6] | outcome [7] | Potency [8] | Potency [9] | outcome [10] | max response [11] 10.4% | outcome [12] | outcome [13] | outcome [14] | outcome [15] | Potency [16] | Potency [17]

CC1=C(C(=O)O)N2C(=O)[C@@H](NC(=O)[C@H](N)c3ccc(O)cc3)[C@H]2SC1
inactive: outcome [1] | Potency [3] | outcome [4] | Potency [5] | outcome [6] | outcome [7] | Potency [8] | Potency [9] | outcome [10] | max response [11] 13.3% | outcome [12] | outcome [13] | outcome [14] | outcome [15] | Potency [16] | Potency [17]

CC(C)C(=O)OCc1cccc(OC(=O)[C@@H]2N3C(=O)[C@@H](NC(=O)Cc4ccccc4)[C@H]3SC2(C)C)c1
inactive: outcome [1] | outcome [2] | outcome [4] | Potency [5] | outcome [6] | outcome [7] | Potency [8] | Potency [9] | outcome [10] | max response [11] 0.269% | outcome [12] | outcome [13] | outcome [14] | outcome [15] | Potency [16] | Potency [17]

CCC(C)NC(N)=O (stereo not drawn)
inactive: outcome [1] | outcome [2] | Potency [3] | outcome [4] | Potency [5] | outcome [6] | outcome [7] | Potency [8] | Potency [9] | max response [11] 0.218% | outcome [12] | outcome [13] | outcome [14] | outcome [15] | Potency [16] | Potency [17]

CNS(=O)(=O)CCc1ccc2[nH]cc(C3CCN(C)CC3)c2c1
inactive: outcome [1] | Potency [3] | outcome [4] | Potency [5] | outcome [6] | outcome [7] | Potency [8] | Potency [9] | max response [11] -4.37% | outcome [12] | outcome [13] | outcome [14] | outcome [15] | Potency [16]

CC(C)(C)OC(=O)c1ccc(O)cc1
inactive: outcome [1] | outcome [2] | Potency [3] | Potency [18] | outcome [4] | Potency [5] | outcome [6] | outcome [7] | Potency [8] | Potency [9] | max response [11] -26.7% | outcome [13] | outcome [14] | Potency [17]

C=C(C)C(=O)OCCNC(C)(C)C
inactive: outcome [1] | outcome [2] | Potency [3] | Potency [18] | activity change, positive = activation [19] -2.14% | outcome [4] | Potency [5] | outcome [6] | outcome [7] | Potency [8] | outcome [10] | max response [11] 0.848% | outcome [12] | outcome [13] | outcome [14] | outcome [15] | Potency [16] | Potency [17]

CC(=O)N[C@@H](CCC(=O)O)C(=O)O
inactive: outcome [1] | outcome [2] | Potency [18] | activity change, positive = activation [19] 5.46% [at 42.5 µM] | outcome [4] | Potency [5] | outcome [6] | outcome [7] | Potency [8] | Potency [9] | outcome [10] | max response [11] 1.63% | outcome [12] | outcome [13] | outcome [14] | outcome [15] | Potency [16]
